Tested on: Vero E6 infected with SARS-CoV-2
Assay: inhibition of SARS-CoV-2 cytopathic effect; higher = more antiviral protection, active = above 15
Details: 48 h

Measured: inhibition of SARS-CoV-2 cytopathic effect

CCCCn1c(=O)c2[nH]c(C34CC5CC(CC3C5)C4)nc2n(CCCO)c1=O
inactive: 1 nM 1.96% | 8.33 nM 2.64% | 100 nM 0.93% | 833.33 nM -1.18% | 10000 nM -2.7%

CCOC(=O)[C@H]1O[C@@H]1C(=O)N[C@@H](CC(C)C)C(=O)NCCC(C)C [aloxistatin]
inactive: 1 nM 0.43% | 8.33 nM -1.01% | 100 nM 0.39% | 833.33 nM -0.54% | 10000 nM 11.2%

COc1ccccc1N1CCN(CCCCN2C(=O)c3ccccc3C2=O)CC1
inactive: 1 nM -0.49% | 8.33 nM -1.04% | 100 nM 2.68% | 833.33 nM 1.7% | 10000 nM 4.74%

Cc1ccc(O)c(N=Nc2ccccc2)n1
inactive: 1 nM -2.81% | 8.33 nM -4.41% | 100 nM -3.53% | 833.33 nM 0.01% | 10000 nM 3.77%

O=C1c2cc(Cl)ccc2OC2CCON12 (stereo not given) [seclazone]
inactive: 1 nM -0.24% | 8.33 nM 1.68% | 100 nM 1.79% | 833.33 nM 0.75% | 10000 nM 1.99%

C[C@@H](Oc1ccc2[nH]nc(/C=C/c3cnn(CCO)c3)c2c1)c1c(Cl)cncc1Cl
inactive: 1 nM -0.14% | 8.33 nM -0.97% | 100 nM -1.04% | 833.33 nM -13.8% | 10000 nM -14.7%

CC(C)N(CCNC(=O)CN1CCCC1=O)C(C)C [pramiracetam]
inactive: 1 nM -3.32% | 8.33 nM -1.27% | 100 nM 0.57% | 833.33 nM 3.04% | 10000 nM 0.12%
